Where “and” joins values, the source holds several entries; their conditions need not be identical. Identical values can stand only once. For part of these data: Entries with a potency or affinity are not part of this list. Where a structure was tested more than once in an assay, its records may differ in their call. Calls of active or inactive are those of the source. Unless noted, how the calls were made is not given here.
Tests used:
[1] = antimalarial activity against Dd2 strain (AID 2302;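 active means growth inhibition above 50% at the single 2 µM test dose, taken to imply half-maximal potency below 2 µM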;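 further: 0% = DMSO untreated growth and 100% = chloroquine plus artemisinin killed control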); conditions: P. falciparum Dd2 in RBCs, LDH growth readout, 72 h; at 2 µM; stronger effect = higher value
[2] = human hepatoma cell viability loss – ATP luminescence, cytotoxicity control for P. falciparum antimalarial project, primary screen (AID 2303;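 active means inhibition above 50%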;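 further: 0% = DMSO wells and 100% = digitonin-killed cells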); conditions: HepG2 viability, 24-48 h, at 10 µM, stronger effect = higher value
[3] = target: L-lactate dehydrogenase (Plasmodium falciparum (isolate CDC / Honduras)) (UniProt Q27743); experiment: PfLDH activity inhibition – cell lysate, 3D7 strain, counter-screen for P. falciparum growth inhibition project (AID 2304);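 further: 0% = vehicle and 100% = reference inhibitor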; conditions: P. falciparum 3D7 crude extract, LDH APAD/NBT absorbance; at 2 µM; stronger effect = higher value
[4] = inhibition of 3D7 malaria parasite growth – strain 3D7 (AID 2306);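 further: 0% = DMSO wells and 100% = chloroquine plus artemisinin control wells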; conditions: P. falciparum 3D7 erythrocytic growth, LDH absorbance, 72 h; at 2 µM; stronger effect = higher value
[5] = target: Calcium-dependent protein kinase 1 (Plasmodium falciparum (isolate 3D7)) (UniProt P62344); experiment: PfCDPK1 kinase inhibitors, biochemical, TCAMS library (AID 1159585; cut-off not given, nearly all actives have IC50 up to about 0.98 µM;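 further: inhibitors leave more ATP so luminescence rises with inhibition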); conditions: recombinant PfCDPK1, Kinase-Glo ATP depletion luminescence
[6] = target: Plasmodium falciparum protein kinase 6 (PK6, PF3D7_1337100) (UniProt Q8IDW1); experiment: PfPK6 kinase inhibitors, biochemical, TCAMS library (AID 1159586); conditions: recombinant PfPK6, Kinase-Glo ATP depletion luminescence
[7] = target: Protein kinase 7 (PK7), Plasmodium falciparum 3D7 (PF3D7_0213400) (UniProt Q7YTF7); experiment: inhibition of Plasmodium PK7 catalytic activity – biochemical, TCAMS antimalarial set, Kinase-Glo luminescence (AID 1159587); conditions: recombinant PfPK7, Kinase-Glo ATP depletion luminescence
[8] = target: Calcium-dependent protein kinase 4 (Plasmodium falciparum (isolate 3D7)) (UniProt Q8IBS5); experiment: PfCDPK4 kinase inhibitors, biochemical, TCAMS library (AID 1159588; cut-off not given, nearly all actives have IC50 up to about 0.91 µM); conditions: recombinant PfCDPK4, Kinase-Glo ATP depletion luminescence
Calcium-dependent protein kinase 4 (Plasmodium falciparum (isolate 3D7)), sequence (Q8IBS5 whole entry, looked up): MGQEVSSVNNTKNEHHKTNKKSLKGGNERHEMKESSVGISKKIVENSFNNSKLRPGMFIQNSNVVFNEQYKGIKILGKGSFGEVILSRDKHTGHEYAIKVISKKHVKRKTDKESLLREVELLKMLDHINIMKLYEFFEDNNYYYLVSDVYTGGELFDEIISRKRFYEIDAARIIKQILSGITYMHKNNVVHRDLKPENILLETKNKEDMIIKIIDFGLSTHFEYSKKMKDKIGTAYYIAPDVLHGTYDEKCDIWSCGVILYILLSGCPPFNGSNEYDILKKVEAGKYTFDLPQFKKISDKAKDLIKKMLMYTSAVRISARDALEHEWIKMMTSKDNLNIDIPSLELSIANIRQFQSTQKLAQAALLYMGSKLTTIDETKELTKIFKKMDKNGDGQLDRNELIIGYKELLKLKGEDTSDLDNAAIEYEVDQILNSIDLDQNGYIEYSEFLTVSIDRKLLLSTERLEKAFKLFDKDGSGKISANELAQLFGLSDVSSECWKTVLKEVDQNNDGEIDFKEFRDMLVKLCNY

Calcium-dependent protein kinase 1 (Plasmodium falciparum (isolate 3D7)), sequence (P62344 whole entry, looked up): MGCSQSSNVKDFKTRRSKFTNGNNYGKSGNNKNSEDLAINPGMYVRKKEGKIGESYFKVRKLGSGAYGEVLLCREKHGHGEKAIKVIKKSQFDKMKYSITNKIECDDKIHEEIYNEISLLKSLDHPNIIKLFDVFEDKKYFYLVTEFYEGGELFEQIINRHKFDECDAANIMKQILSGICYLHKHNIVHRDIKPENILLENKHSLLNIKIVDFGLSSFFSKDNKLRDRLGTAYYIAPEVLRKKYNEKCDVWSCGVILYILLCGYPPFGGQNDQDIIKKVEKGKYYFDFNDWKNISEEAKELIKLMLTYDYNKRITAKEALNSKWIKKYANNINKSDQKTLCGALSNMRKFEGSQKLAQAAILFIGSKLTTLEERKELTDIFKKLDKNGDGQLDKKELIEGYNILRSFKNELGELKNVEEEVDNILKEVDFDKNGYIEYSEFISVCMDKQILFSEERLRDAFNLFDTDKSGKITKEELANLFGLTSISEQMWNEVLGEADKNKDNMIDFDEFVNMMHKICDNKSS
Plasmodium falciparum protein kinase 6 (PK6, PF3D7_1337100), sequence (Q8IDW1 1-305): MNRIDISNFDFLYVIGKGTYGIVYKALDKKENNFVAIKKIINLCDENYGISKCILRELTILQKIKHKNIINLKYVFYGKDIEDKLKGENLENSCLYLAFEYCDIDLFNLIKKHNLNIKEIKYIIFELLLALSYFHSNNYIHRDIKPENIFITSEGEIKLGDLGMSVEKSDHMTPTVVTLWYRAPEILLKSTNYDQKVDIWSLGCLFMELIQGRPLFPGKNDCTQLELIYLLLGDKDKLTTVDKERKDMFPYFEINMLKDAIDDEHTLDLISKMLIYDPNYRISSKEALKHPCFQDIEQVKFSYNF
L-lactate dehydrogenase (Plasmodium falciparum (isolate CDC / Honduras)), sequence (Q27743 whole entry, looked up): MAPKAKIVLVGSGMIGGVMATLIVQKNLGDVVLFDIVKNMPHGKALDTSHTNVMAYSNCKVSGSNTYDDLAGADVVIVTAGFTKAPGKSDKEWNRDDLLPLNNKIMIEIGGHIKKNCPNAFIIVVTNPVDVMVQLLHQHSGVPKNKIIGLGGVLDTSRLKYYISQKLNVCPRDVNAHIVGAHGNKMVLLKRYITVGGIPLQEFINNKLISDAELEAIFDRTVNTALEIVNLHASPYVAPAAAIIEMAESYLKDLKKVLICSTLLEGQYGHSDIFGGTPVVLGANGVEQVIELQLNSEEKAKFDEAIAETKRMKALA
Protein kinase 7 (PK7), Plasmodium falciparum 3D7 (PF3D7_0213400), sequence (Q7YTF7 1-343): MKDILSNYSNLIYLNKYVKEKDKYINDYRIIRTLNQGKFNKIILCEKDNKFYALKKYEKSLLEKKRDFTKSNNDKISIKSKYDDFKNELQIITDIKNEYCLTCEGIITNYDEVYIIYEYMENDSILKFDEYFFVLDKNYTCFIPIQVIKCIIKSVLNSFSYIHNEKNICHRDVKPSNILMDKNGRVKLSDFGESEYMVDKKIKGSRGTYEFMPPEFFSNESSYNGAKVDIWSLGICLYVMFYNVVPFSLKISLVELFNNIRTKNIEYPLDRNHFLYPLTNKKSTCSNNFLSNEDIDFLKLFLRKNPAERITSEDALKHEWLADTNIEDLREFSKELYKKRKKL

Cc1[nH]c2ccccc2c1C1=CCN(CCCCC2(C)C(=O)Nc3cccc(F)c32)CC1 (stereo not drawn)
inactive: inhibition [2] 9% | inhibition [3] -4% | outcome [5] | outcome [6] | outcome [7] | outcome [8]
active: growth inhibition [1] 90% | growth inhibition [4] 95%

CC[C@H]1CN2CC[C@H]1C[C@H]2[C@H](O)c1cc(N2CCCC(C(=O)N(CC)CC)C2)nc2ccc(OC)cc12 (stereo partly drawn)
inactive: inhibition [2] -13% | inhibition [3] -2% | outcome [5] | outcome [6] | outcome [7] | outcome [8]
active: growth inhibition [1] 99% | growth inhibition [4] 101%

N#Cc1ccc(N(CC(=O)NCCc2ccc(F)cc2)CC2CC2)c2ccccc12
inactive: growth inhibition [1] 23% | inhibition [2] 28% | inhibition [3] -2% | outcome [5] | outcome [6] | outcome [7] | outcome [8]
active: growth inhibition [4] 91%

CS(=O)(=O)Nc1ccc2c(C3CCN(CC4CCN(C(=O)/C=C/c5ccc(Cl)c(Cl)c5)CC4)CC3)c[nH]c2c1
inactive: inhibition [2] 28% | inhibition [3] -3% | outcome [5] | outcome [6] | outcome [7] | outcome [8]
active: growth inhibition [1] 70% | growth inhibition [4] 99%

COc1nc(N)ncc1C(=O)NC1CN2CCC1CC2 (stereo not drawn)
active: growth inhibition [4] 92%
inactive: growth inhibition [1] 0% | inhibition [2] 26% | inhibition [3] -1% | outcome [5] | outcome [6] | outcome [7] | outcome [8]

COc1cccc(O)c1CNCC(O)c1cccc(C(F)(F)F)c1 (stereo not drawn)
active: growth inhibition [1] 96% | growth inhibition [4] 98%
inactive: inhibition [2] 31% | inhibition [3] 4% | outcome [5] | outcome [6] | outcome [7] | outcome [8]

C1=C(c2c[nH]c3ccccc23)CCN(Cc2ccccc2)C1
inactive: inhibition [2] 22% | inhibition [3] -1% | outcome [5] | outcome [6] | outcome [7] | outcome [8]
active: growth inhibition [1] 80% | growth inhibition [4] 91%

COc1cc(/C=C/C(=O)NC2CCC(CN3CCC(c4c[nH]c5ccccc45)CC3)CC2)ccc1O (stereo not drawn)
active: growth inhibition [4] 98% and 99%
inactive: growth inhibition [1] 45% and 44% | inhibition [2] 11% and 19% | inhibition [3] -8% and -2% | outcome [5] | outcome [6] | outcome [7] | outcome [8]

CC(=O)Nc1ccc(OCCN(CC(C)(C)C)c2ccc(C#N)c(C(F)(F)F)c2)c(Cl)c1
active: growth inhibition [1] 93% | growth inhibition [4] 87%
inactive: inhibition [2] -6% | inhibition [3] -1% | outcome [5] | outcome [6] | outcome [7] | outcome [8]

CC[C@H]1CN2CC[C@H]1C[C@@H]2[C@H](O)c1ccnc2ccc(O)cc12
inactive: growth inhibition [1] -4% | inhibition [2] -3% | inhibition [3] -2% | outcome [5] | outcome [6] | outcome [7] | outcome [8]
active: growth inhibition [4] 94%

CC(Cc1ccc(OCCOc2ccccc2)cc1)NCC(O)c1cccc(C(F)(F)F)c1 (stereo not drawn)
inactive: inhibition [2] 16% | inhibition [3] -6% | outcome [5] | outcome [6] | outcome [7] | outcome [8]
active: growth inhibition [1] 76% | growth inhibition [4] 91%

O=C(/C=C/c1c(Cl)cccc1Cl)NC1CCC(CN2CCC(c3c[nH]c4ccccc34)CC2)CC1 (stereo not drawn)
54% (active) and 39% (inactive): inhibition [2]
active: growth inhibition [4] 93% and 100%
inactive: growth inhibition [1] 42% and 21% | inhibition [3] -4% and 4% | outcome [5] | outcome [6] | outcome [7] | outcome [8]

CNCCN(C)C(=O)Oc1c(Cl)c(C)nc(C)c1-c1ccc(Oc2ccc(OC(F)(F)F)cc2)cc1
inactive: inhibition [2] -2% | inhibition [3] -2% | outcome [5] | outcome [6] | outcome [7] | outcome [8]
active: growth inhibition [1] 96% | growth inhibition [4] 97%

O=C(/C=C/c1ccc(Cl)c(Cl)c1)N1CCC(CN2CC[C@H](c3c[nH]c4ccccc34)[C@@H](O)C2)CC1
active: growth inhibition [4] 99%
inactive: growth inhibition [1] 14% | inhibition [2] 37% | inhibition [3] -7% | outcome [5] | outcome [6] | outcome [7] | outcome [8]

COc1ccccc1CC(C)NCC(O)c1cccc(Cl)c1 (stereo not drawn)
inactive: inhibition [2] 13% | inhibition [3] -6% | outcome [5] | outcome [6] | outcome [7] | outcome [8]
active: growth inhibition [1] 98% | growth inhibition [4] 97%

CCC(C)CN1CCC(N(C)c2cc(NC(=O)c3cccc(C)c3)ccn2)CC1 (stereo not drawn)
active: growth inhibition [4] 93%
inactive: growth inhibition [1] 14% | inhibition [2] 1% | inhibition [3] 1% | outcome [5] | outcome [6] | outcome [7] | outcome [8]

C[C@@H](NC(C)(C)C)[C@H](O)c1ccc(Cl)c(C(F)(F)F)c1
active: growth inhibition [1] 97% | growth inhibition [4] 97%
inactive: inhibition [2] -1% | inhibition [3] -6% | outcome [5] | outcome [6] | outcome [7] | outcome [8]

O=C(/C=C/c1ccc(Cl)c(Cl)c1)N1CCC(CN2CCC(c3c[nH]c4cc(C(F)(F)F)ccc34)CC2)CC1
inactive: growth inhibition [1] 38% | inhibition [2] 6% | inhibition [3] -5% | outcome [5] | outcome [6] | outcome [7] | outcome [8]
active: growth inhibition [4] 99%

COC(=O)c1ccc(CC(C)NCC(O)c2cccc(Oc3cccc(C(F)(F)F)c3)c2)cc1 (stereo not drawn)
active: growth inhibition [1] 73% | growth inhibition [4] 91%
inactive: inhibition [2] 19% | inhibition [3] 2% | outcome [5] | outcome [6] | outcome [7] | outcome [8]

CC[C@H]1CN2CC[C@H]1C[C@H]2[C@H](O)c1cc(-c2cccc(F)c2)nc2ccc(OC)cc12
active: growth inhibition [1] 97% | growth inhibition [4] 99%
inactive: inhibition [2] 34% | inhibition [3] 5% | outcome [5] | outcome [6] | outcome [7] | outcome [8]

CC(=O)N(Cc1ccccc1-c1cccc(CNCc2ccc3c(c2)OCO3)c1)C1CCN(Cc2ccccc2)CC1
active: growth inhibition [4] 85%
inactive: growth inhibition [1] 44% | inhibition [2] 17% | inhibition [3] -3% | outcome [5] | outcome [6] | outcome [7] | outcome [8]

Reference: PubChem BioAssay
